# Laboratory results taken from ChEMBL document CHEMBL3988442, “University of Dundee, Small-Polar-MMV Screening Library” (2021).
# Hit rate of the full screen: of about 69,000 compounds, about 950 (1.4%) showed an effect of 50% or more. This is one part of a sample in which strong results are shown more often than they occur.
# System: Mycobacterium tuberculosis
# Experiment: Cornell M. t heat shock assay; also: in the data most compounds retested in dose-response had high values
# Assay type: functional, organism-based
# Parameters: dose or concentration left out as unconfirmed
row,SMILES,Percent Effect [%]
1,CCn1ccnc1CN1CCCC1Cn1cc(C)cn1 (stereo unspecified),89.45
2,CC(C)CN1CC[C@H]2OCC[C@@H](C(=O)N3CCCO3)[C@@H]2C1.O=C(O)C(F)(F)F,-22.87
3,CC(C)N1CCC2(CCCNC2)C1=O.Cl (stereo unspecified),-7.448
4,COCCN1CCN(c2cccc(C)n2)Cc2ccc(C)nc21.O=C(O)C(F)(F)F.O=C(O)C(F)(F)F,28.62
5,O[C@@H]1CN(c2nc3ccccc3o2)CC[C@H]1c1ccc2c(c1)OCO2,-10.34
6,Cc1ccc(C(=O)O)cc1-c1cccc(C(C)N(C)C)c1 (stereo unspecified),-8.231
7,Cc1nc(C)n(CC2CCCN2CC(=O)Nc2cc(C(C)C)no2)n1 (stereo unspecified),-40.94
8,O=C(O)C(F)(F)F.O=C(c1ccnnc1)N1C[C@H]2CCC[C@@]2(COCc2ccccn2)C1,-25.48
9,COC(=O)CC(C)(C)CC(=O)N1CCC(C(F)(F)F)CC1,-1.161
10,COCCN1CCOCC12CCN(C(=O)c1ccoc1)CC2.O=C(O)C(F)(F)F,-24.79
11,Cc1cc(NC(=O)CCc2ccsc2)n(C)n1,89.31
12,CS(=O)(=O)N1CCN(C(=O)CCC2CCCO2)CC1 (stereo unspecified),9.25
13,Fc1cccc(N2C[C@H]3CCN(c4cccnc4)C[C@H]3C2)c1.O=C(O)C(F)(F)F,98.87
14,CCOc1ccc2nc(CN3CCC(CN)C3)ccc2c1 (stereo unspecified),106.9
15,CC(c1cccc(Cl)c1)N(C)CCS(=O)(=O)CCC(N)=O (stereo unspecified),31.14
16,Cc1ccc(CN2CC[C@H]3OCC[C@@H](C(=O)NC4CC4)[C@@H]3C2)o1.O=C(O)C(F)(F)F,-2.405
17,O=C(O)C(F)(F)F.O=C(O)C(F)(F)F.O=C(c1cccnc1)N1Cc2nccn2CC(COc2cccnc2)C1 (stereo unspecified),-22.14
18,Cc1cc2nc(C(C)C)cc(NC(C)c3nncn3C)n2n1 (stereo unspecified),6.767
19,CCC(CN1CCOCC1)n1cncc1-c1ccc2c(c1)CCN2CC.Cl (stereo unspecified),100.9
20,CC(C)NC(=O)c1nc2c(s1)CCCN2Cc1ccccc1,16.22
21,CC1=C(C#N)C(=O)N(C)C(=O)/C1=C\C1=Cc2ccccc2OC1,-26.04
22,Cc1cc(Nc2nc(C)cs2)nc(C2CCCCN2CCO)n1 (stereo unspecified),103.2
23,CCc1cnc(CN(C(C)=O)C2CCN(CCc3ccccn3)C2)o1 (stereo unspecified),-12.32

row,SMILES,Percent Effect [%]
1,O=c1[nH]c(CCN2CCCC2Cn2cncn2)nc2ccccc12 (stereo unspecified),48.51
2,CNC(=O)C1Cn2ccnc2C2(CCN(Cc3nccs3)CC2)O1.O=C(O)C(F)(F)F.O=C(O)C(F)(F)F (stereo unspecified),-22.49
3,CN(C)C(=O)Cc1ccccc1NCc1cccc(F)c1F,-10.01
4,Cc1cccc(Nc2cc(C)nc(C3CCN(C(C)C)C3)n2)n1.O=CO (stereo unspecified),-16.48
5,O=C(O)C(F)(F)F.O=C(c1ccco1)N1CCCC12CCN(c1ncccn1)CC2,-4.902
6,C[C@]1(O)CN(Cc2ncccc2F)CC[C@@H]1Oc1cccc(F)c1,32.25
7,COC1CN(C(=O)CC2CCCC2)CCC(=O)N(C)c2ccccc21 (stereo unspecified),50.44
8,O=C(NC1CC1)c1cnc(-c2noc3cc(N4CCCCC4)ccc23)s1,-8.735
9,CN(C)C(=O)N1CCC[C@]2(C(=O)N(C)C)CN(c3ccccn3)C[C@@H]2C1.O=C(O)C(F)(F)F,-29.23
10,CCOCCCn1c(NC(=O)c2ccnc(C)n2)nc2ccccc21,94.99
11,CCC(=O)N1CCc2[nH]cnc2C12CCN(C(=O)c1snnc1C)CC2,-5.563
12,CC(C)=CCN1C[C@H]2CC[C@@H]1CN(Cc1cc(=O)[nH]c(=O)[nH]1)C2,13.63
13,Cl.c1cnc2c(c1)cc([C@@H]1CCCO1)n2CCN1CCCCC1,-17.62
14,Cc1nc(CN2CCc3ncnc(C)c3CC2)cs1.O=C(O)C(F)(F)F,2.444
15,CC1=C(C#N)C(=O)NC(=O)/C1=C\c1c(C)nn(-c2ccc(Cl)cc2)c1O,-14.1
16,Fc1ccccc1C(CNc1ccncn1)N1CCCC1 (stereo unspecified),-9.26
17,CC(C)c1nn(C)c(N(C)C)c1CNCc1ccccc1CO.Cl,37.79
18,COc1ccc(-c2nnc(CNCCn3cccn3)o2)cc1,-11.96
19,Cc1nn(C)cc1CN(C)C(=O)c1ccccn1,-16.12
20,Cn1cc(CNC2CCCOc3c(Cl)cccc32)cn1 (stereo unspecified),12.93
21,Cc1ccc(CN(CCCO)Cc2nc3ccccc3[nH]2)s1,-17.57
22,CC(C)CN1CCC(N2CCC(C(=O)N(C)C)CC2)CC1.O=C(O)C(F)(F)F.O=C(O)C(F)(F)F,9.102
23,O=C(CCc1ccccc1Br)NS(=O)(=O)c1ccc2c(c1)OCCO2,6.065

row,SMILES,Percent Effect [%]
1,COc1ccc(NC(=O)C2OC(c3cccs3)=NN2C(C)=O)cc1 (stereo unspecified),19.1
2,c1cc(-c2nc3c(c(NCCc4c[nH]cn4)n2)CCNCC3)ccn1,-32.96
3,O[C@@H]1CN(c2cnc3ccccc3n2)CC[C@H]1c1ccc2c(c1)OCO2,107.1
4,CC1CCN(c2cncc(CCC3CCCN3)n2)CC1.Cl (stereo unspecified),-9.936
5,Cc1ccc(N2CCC3(CCN(C(=O)c4ccoc4)CC3)CC2)nn1.O=C(O)C(F)(F)F,-13.67
6,CCOc1ccc(CN2CCc3nc4ccsc4c(=O)n3CC2)cc1.Cl,16.23
7,O=C(Nc1ccccn1)c1nc(N2CCCC2)ncc1Cl,-2.485
8,CCNc1ccnc(N2Cc3cnc(CC(C)C)nc3C2)n1,35.37
9,CCS(=O)(=O)Nc1ccc2c(c1)C1(CCOCC1)CN2C.O=C(O)C(F)(F)F,36
10,c1ccc(-c2nnc(CN3C[C@@H]4CC[C@H](C3)N(CC3CCC3)C4)o2)cc1,64.4
11,CCN1C(=O)CC(N(C)Cc2nc3ccccc3c(=O)[nH]2)C1=O (stereo unspecified),16.93
12,O=C(O)C(F)(F)F.O=C(O)C(F)(F)F.c1cncc(N2CCOCC3(CCCN(Cc4cccs4)C3)C2)c1 (stereo unspecified),-22.26
13,Cc1noc(C)c1CCC(=O)NCCc1cccs1,11.5
14,COCCN1CCN(c2ccc3ccc(C(=O)NC4CC4)cn23)CC1,-14.38
15,COc1cc(CNCC(O)c2ccc(C)cc2)cc2c1OCO2.Cl (stereo unspecified),-8.52
16,N#Cc1ccc(NC2CCN(c3ncccn3)CC2)cc1C(F)(F)F,101.3
17,CN(C)S(=O)(=O)NCc1cccnc1Oc1ccc(F)cc1F,-13.26
18,CN1CCCC(c2cncc(C(=O)NCc3ccccc3Cl)n2)C1.O=CO (stereo unspecified),5.616
19,Cc1nccn1Cc1cccc(CNC(=O)c2ccn(C)c(=O)c2)c1,-21.74
20,Br.O=C(CN(C1=NCCCC1)c1ccccc1)c1ccccc1,-38.94
21,COC1CN(C(=O)CC(C)(C)C)CCC(=O)N(C)c2ccccc21 (stereo unspecified),48.93
22,Cn1cccc1C(=O)N1CCC2(CCN2c2ncccn2)C1.O=C(O)C(F)(F)F (stereo unspecified),8.832
23,CC1CCCCN1c1nc2c(c(=O)[nH]1)CCN(Cc1ccccn1)C2 (stereo unspecified),-29.02

row,SMILES,Percent Effect [%]
1,O=C(CCn1c(=O)oc2ccccc21)NCC(O)c1ccccc1 (stereo unspecified),71.18
2,COc1ccc2nnc(C(=O)NC3CCCC3)nc2c1,57.83
3,O=C(Nc1ccccn1)c1csc(NC2CCCC2)n1,105.9
4,CCc1c(C)nc(-n2nc(C3CC3)cc2NC(C)=O)[nH]c1=O,-4.817
5,O=C(O)C(F)(F)F.O=C(O)C(F)(F)F.c1cnc(N2CCO[C@H]3CN(CC4CC4)C[C@H]32)nc1,-34.72
6,CCC(CN1CCOCC1)n1cncc1-c1ccc2c(c1)CCCN2C.Cl (stereo unspecified),16.42
7,Cc1cnn(CC(C)NCc2csc(-c3cnn(C)c3)n2)c1 (stereo unspecified),-23.56
8,CC(=O)N1[C@H](CN(C)C)C[C@@H]2CN(C(=O)c3cnc(C)cn3)CC[C@@H]21.O=C(O)C(F)(F)F,-17.11
9,CC(C)NC(=O)N1CCc2ncnc(-c3ccncc3)c2CC1.O=C(O)C(F)(F)F,36.54
10,CCNC(=O)c1cn(C(C)(C)C)c2ncccc12,35.45
11,c1ccc(-c2nc(CN3CCc4c(ncn4C4CC4)C3)cs2)cc1,62.99
12,O=C(CC1CCCC1)N1CCC(c2cc3ncccc3c(O)n2)CC1,63.36
13,CC(C)NC(=O)N1Cc2nccn2CC(COc2cccnc2)C1.O=C(O)C(F)(F)F (stereo unspecified),-13.64
14,CN(Cc1cc2cc(F)ccc2[nH]1)c1cc(C2CCCNC2)ncn1 (stereo unspecified),27.99
15,CCN(Cc1ccncc1)C(=O)CCn1c(C)cc2ccccc21,10.06
16,O=C(O)C(F)(F)F.c1ncn(Cc2cnc3n2CCN(Cc2ccsc2)CC3)n1,-8.028
17,CC(C)Oc1ccc(CN2CCC(Cc3nnc(CO)n3C)CC2)cc1,-21.53
18,Cc1cc(C(=O)NCC2OCCc3cn(CC4CC4)nc32)c(C)[nH]1 (stereo unspecified),105.1
19,O=C(O)C(F)(F)F.O=C(O)C(F)(F)F.O=C(O)C(F)(F)F.c1cc(CN2CCN3C[C@H](Oc4cncnc4)C[C@H]3C2)ccn1,11.96
20,CCn1nc(C(C)C)cc1C(=O)NCCCOC,4.35
21,Cc1cnn(CCNCc2csc(C)n2)c1,4.294
22,CC(C)(C)c1n[nH]cc1CNC1CCC(C(F)(F)F)CC1.Cl (stereo unspecified),-43.27
